Assay results reported in PubChem BioAssay AID1159580 (chemical genetic matrix, 2015).
Where “and” joins values, the source holds several entries; their conditions need not be identical. Equal values may be shown once. Among all 5,500 compounds or so, about 2,000 (36%) were called active. Not shown: some 18% with an inconclusive outcome. Rule as the data show it: active = normalized growth mostly below about 0.91 (no sharp cut-off); inconclusive = no clear call, values can overlap the other calls; inactive = mostly above about 0.92. This is one part of the list.

Test: chemical genetic growth profiling, strain panel (AID 1159580);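 also: tested at 20 µM; growth read once vehicle control cultures reached saturation at 30 °C; 1 = growth at the plate median or of vehicle wells; lower values mean less growth of the strain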
Settings: growth OD

Measured: normalized growth

O=C(C1CCCCC1)N1CC(=O)N2CCc3ccccc3C2C1 (centres undefined)
inactive: S. cerevisiae deletion strains, locus YJR075W, strain HOC1, hits give low values 1 | S. cerevisiae deletion strains, locus YKL009W, strain mrt4, hits give low values 1.02 | S. cerevisiae deletion strains, locus YKL068W, hits give low values 1 | S. cerevisiae deletion strains, locus YKL085W, strain MDH1 (second series), hits give low values 1.01 | S. cerevisiae deletion strains, locus YKL085W, strain MDH1, hits give low values 1.01 | S. cerevisiae deletion strains, locus YKL160W, strain elf1, hits give low values 1.01 | S. cerevisiae deletion strains, locus YKL190W, strain CNB1, hits give low values 1 | S. cerevisiae deletion strains, locus YKR001C, strain vps1, hits give low values 1.01 | S. cerevisiae deletion strains, locus YKR026C, strain gcn3, hits give low values 1.01 | S. cerevisiae deletion strains, locus YKR091W, strain srl3, hits give low values 1.01 | S. cerevisiae deletion strains, locus YLL001W, strain dnm1, hits give low values 1.06 | S. cerevisiae deletion strains, locus YLL026W, hits give low values 1.01 | S. cerevisiae deletion strains, locus YLL041C, strain sdh2, hits give low values 0.995 | S. cerevisiae deletion strains, locus YLR027C, strain aat2, hits give low values 0.984 | S. cerevisiae deletion strains, locus YLR039C, strain RIC1, hits give low values 1.01 | S. cerevisiae deletion strains, locus YLR058C, strain SHM2, hits give low values 1 | S. cerevisiae deletion strains, locus YLR102C, strain apc9, hits give low values 1.01 | S. cerevisiae deletion strains, locus YLR113W, strain HOG1, hits give low values 1.01 | S. cerevisiae deletion strains, locus YLR221C, strain rsa3, hits give low values 1.03 | S. cerevisiae deletion strains, locus YLR258W, strain gsy2, hits give low values 1.03 | S. cerevisiae deletion strains, locus YLR262C, strain YPT6 (second series), hits give low values 1.04 | S. cerevisiae deletion strains, locus YLR262C, strain YPT6, hits give low values 1.02 | S. cerevisiae deletion strains, locus YLR268W, strain sec22, hits give low values 1.03 | S. cerevisiae deletion strains, locus YLR320W, strain mms22, hits give low values 1.02 | S. cerevisiae deletion strains, locus YLR330W, strain CHS5, hits give low values 1.01 | S. cerevisiae deletion strains, locus YLR342W, strain FKS1 (second series), hits give low values 1.01 | S. cerevisiae deletion strains, locus YLR342W, strain FKS1, hits give low values 1.01 | S. cerevisiae deletion strains, locus YLR357W, strain rsc2, hits give low values 0.998 | S. cerevisiae deletion strains, locus YLR370C, strain arc18, hits give low values 1.02 | S. cerevisiae deletion strains, locus YLR371W, strain rom2, hits give low values 1.01 | S. cerevisiae deletion strains, locus YLR384C, strain iki3, hits give low values 1.01 | S. cerevisiae deletion strains, locus YLR418C, strain cdc73, hits give low values 1.01 | S. cerevisiae deletion strains, locus YML016C, strain PPZ1, hits give low values 0.999 | S. cerevisiae deletion strains, locus YML032C, strain rad52, hits give low values 1.01 | S. cerevisiae deletion strains, locus YML120C, strain ndi1, hits give low values 1.04 | S. cerevisiae deletion strains, locus YML124C, strain tub3, hits give low values 1 | S. cerevisiae deletion strains, locus YMR058W, strain fet3, hits give low values 1 | S. cerevisiae deletion strains, locus YMR078C, strain ctf18, hits give low values 0.997 | S. cerevisiae deletion strains, locus YMR125W, strain sto1, hits give low values 1.02 | S. cerevisiae deletion strains, locus YMR129W, hits give low values 1.01 | S. cerevisiae deletion strains, locus YMR205C, strain PFK2, hits give low values 1.02 | S. cerevisiae deletion strains, locus YMR223W, strain ubp8, hits give low values 0.987 | S. cerevisiae deletion strains, locus YMR231W, strain pep5, hits give low values 1 | S. cerevisiae deletion strains, locus YMR263W, strain SAP30, hits give low values 1 | S. cerevisiae deletion strains, locus YMR307W, strain GAS1, hits give low values 1 and 0.995 | S. cerevisiae deletion strains, locus YNL067W, strain RPL9B, hits give low values 1 | S. cerevisiae deletion strains, locus YNL071W, strain lat1, hits give low values 0.996 | S. cerevisiae deletion strains, locus YNL153C, strain GIM3, hits give low values 1.03 | S. cerevisiae deletion strains, locus YNL175C, strain NOP13, hits give low values 1.01 | S. cerevisiae deletion strains, locus YNL183C, strain NPR1, hits give low values 0.96 | S. cerevisiae deletion strains, locus YNL197C, strain WHI3, hits give low values 1.01 | S. cerevisiae deletion strains, locus YNL209W, strain ssb2, hits give low values 1 | S. cerevisiae deletion strains, locus YNL224C, strain SQS1, hits give low values 1.02 | S. cerevisiae deletion strains, locus YNL233W, strain BNI4, hits give low values 0.995 | S. cerevisiae deletion strains, locus YNL248C, strain rpa49, hits give low values 0.893 | S. cerevisiae deletion strains, locus YNL250W, strain rad50, hits give low values 1.01 | S. cerevisiae deletion strains, locus YNL271C, strain bni1, hits give low values 1 | S. cerevisiae deletion strains, locus YNL298W, strain CLA4, hits give low values 1.01 | S. cerevisiae deletion strains, locus YNL307C, strain MCK1, hits give low values 1.02 | S. cerevisiae deletion strains, locus YNL322C, strain KRE1 (second series), hits give low values 1.02 | S. cerevisiae deletion strains, locus YNL322C, strain KRE1, hits give low values 1 and 1.01 | S. cerevisiae deletion strains, locus YNR049C, strain mso1, hits give low values 1 | S. cerevisiae deletion strains, locus YNR052C, strain pop2, hits give low values 1.01 | S. cerevisiae deletion strains, locus YOL006C, strain TOP1, hits give low values 0.912 | S. cerevisiae deletion strains, locus YOL012C, strain htz1 0.872 | S. cerevisiae deletion strains, locus YOL147C, strain pex11, hits give low values 1.01 | S. cerevisiae deletion strains, locus YOR001W, strain rrp6, hits give low values 0.971 | S. cerevisiae deletion strains, locus YOR061W, strain CKA2, hits give low values 1 | S. cerevisiae deletion strains, locus YOR069W, strain VPS5, hits give low values 1 | S. cerevisiae deletion strains, locus YOR070C, strain gyp1, hits give low values 1 | S. cerevisiae deletion strains, locus YOR080W, strain dia2, hits give low values 1.01 | S. cerevisiae deletion strains, locus YOR083W, strain WHI5 (second series), hits give low values 1.01 | S. cerevisiae deletion strains, locus YOR083W, strain WHI5, hits give low values 1.03 | S. cerevisiae deletion strains, locus YOR106W, strain vam3, hits give low values 1.01 | S. cerevisiae deletion strains, locus YOR136W, strain idh2, hits give low values 1.01 | S. cerevisiae deletion strains, locus YOR144C, strain elg1, hits give low values 1.01 | S. cerevisiae deletion strains, locus YOR184W, strain ser1, hits give low values 1 | S. cerevisiae deletion strains, locus YOR231W, strain MKK1, hits give low values 1 | S. cerevisiae deletion strains, locus YOR265W, strain rbl2, hits give low values 1 | S. cerevisiae deletion strains, locus YOR270C, strain vph1, hits give low values 0.955 | S. cerevisiae deletion strains, locus YOR290C, strain snf2, hits give low values 1.02 | S. cerevisiae deletion strains, locus YOR316C, strain cot1, hits give low values 1 | S. cerevisiae deletion strains, locus YPL051W, strain arl3, hits give low values 0.988 | S. cerevisiae deletion strains, locus YPL078C, strain atp4, hits give low values 0.974 | S. cerevisiae deletion strains, locus YPL106C, strain sse1, hits give low values 1.04 | S. cerevisiae deletion strains, locus YPL240C, strain hsp82, hits give low values 0.998 | S. cerevisiae deletion strains, locus YPL241C, strain CIN2, hits give low values 1 | S. cerevisiae deletion strains, locus YPL256C, strain CLN2, hits give low values 0.965 | S. cerevisiae deletion strains, locus YPR119W, strain clb2, hits give low values 1 | S. cerevisiae deletion strains, locus YPR141C, strain kar3, hits give low values 1.01 | S. cerevisiae deletion strains, locus YPR163C, strain tif3, hits give low values 1.02 | S. cerevisiae deletion strains, locus YPR167C, strain met16, hits give low values 1.02 | S. cerevisiae deletion strains, strain wtn01, hits give low values 1.02 | S. cerevisiae strains, strain wild type, hits give low values 0.999
